Assay results as given in paper PMC7819943, “Rice protein-binding microarrays: a tool to detect cis-acting elements near promoter regions in rice”.
In all, about 68,000 sequences were measured (“fluorescence intensity (a.u.)”: median about 9,100, highest 2% from about 16,000 on). The sample as a whole holds a higher share of the highest values than the screen did.

These sequences were tested against OsWRKY34 (Oryza sativa, UniProt Q0JBA9 1-250) (assay: protein-binding microarray (RPBM); PBS, 2% BSA, 51.3 ng/ul salmon testes DNA, 50 uM zinc acetate, 200 nM TF, 25 C, 1 h; high values mean tight binding). Conditions: protein: recombinant; tags: N-terminal polyhistidine and DsRed monomer fusion (pET32a); label: CyDye5-dUTP incorporated in the synthesized complementary strand; 3' TTTTT single-stranded linker to array surface; dsDNA, one strand shown.
Chain of OsWRKY34 (Q0JBA9 entry or part of it): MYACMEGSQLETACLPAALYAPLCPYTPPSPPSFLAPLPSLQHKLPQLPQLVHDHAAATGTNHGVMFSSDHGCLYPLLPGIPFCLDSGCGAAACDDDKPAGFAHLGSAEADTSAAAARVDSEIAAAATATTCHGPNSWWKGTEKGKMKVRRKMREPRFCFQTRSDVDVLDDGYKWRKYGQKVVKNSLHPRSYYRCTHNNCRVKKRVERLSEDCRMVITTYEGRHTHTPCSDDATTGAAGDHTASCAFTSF
In short: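 A custom Agilent array was converted to double-stranded form by primer extension with Cy5-dUTP and blocked with 2% BSA. Protein at 200 nM in PBS with 2% BSA, salmon testes DNA and 50 µM zinc acetate was applied for 1 h at 25 °C, followed by washing. The proteins were polyhistidine–DsRed N-terminal fusions of transcription factors, expressed in E. coli BL21-CodonPlus and Ni–NTA-purified. The binding signal is per-feature fluorescence intensity (arbitrary units) from an Axon 4000B scanner.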
“TTCACCCTCACTTTATTCATCTATAGTAGTTTCATCAGTTCGGAGTCACCTAGTGCAG” was tested, and the binding signal was 8060 fluorescence intensity (a.u.). With “TACACTAACCCTACCATCCCGTACACCACCGAAACCCTAACGGAGTCACCTAGTGCAG” the binding signal was 8330 fluorescence intensity (a.u.). “CAGGAGGGGTGGGTTGTTGTTCGGTGGTGTGGACCCGTGCCGGAGTCACCTAGTGCAG” was tested, and the binding signal was 17700 fluorescence intensity (a.u.). With “AACAGGCATGGTTTCCTTCGTCGTTTCTACTAGCAGTTGCCGGAGTCACCTAGTGCAG” the binding signal was 11900 fluorescence intensity (a.u.). In the case of “ACGCAGGGGAGGGAGGGAGCGGTGGTGGTGGCGGCGGCGCCGGAGTCACCTAGTGCAG”, the binding signal is reported as 14000 fluorescence intensity (a.u.). “ATATATATATATATATATATATATATATATATGCAGCATGCGGAGTCACCTAGTGCAG” was tested, and the binding signal was 13100 fluorescence intensity (a.u.). In the case of “TTATATTTTGGGACGGAGTATTACTTTGAATCCCTTTTCCCGGAGTCACCTAGTGCAG”, the binding signal is reported as 8280 fluorescence intensity (a.u.). With “ACCCAATCTCAATTTGCCCTGTTGCCAACCCTAGTGATGACGGAGTCACCTAGTGCAG” the binding signal was 8520 fluorescence intensity (a.u.). In the case of “TCGTGGGAAGGGCAAAGAAAAGACGGGGTGGTGGGCATCGCGGAGTCACCTAGTGCAG”, the binding signal is reported as 8420 fluorescence intensity (a.u.). “TACGCTGTGATCCCCGTCTTCAATTTCTCGTTCGCTCTCACGGAGTCACCTAGTGCAG” was tested, and the binding signal was 12800 fluorescence intensity (a.u.). For “ACTTGTCCTTGATCCTGCCCCACTTCGGATTGTCAATCGACGGAGTCACCTAGTGCAG”, the binding signal was 8730 fluorescence intensity (a.u.). “GGTTTGTTCGTGTCTTTTGTGGTGATTGCATTTGATTGGGCGGAGTCACCTAGTGCAG” was tested, and the binding signal was 9920 fluorescence intensity (a.u.). “TTTGGGATAAATCATGAGGGGTTAAAAGTTGTTATATTTTCGGAGTCACCTAGTGCAG” was tested, and the binding signal was 10100 fluorescence intensity (a.u.). “GACCCCTCCGACCGCTACGCCAACCACAACACCGTCTTCTCGGAGTCACCTAGTGCAG” was tested, and the binding signal was 9430 fluorescence intensity (a.u.). “TTTTTTTCTGGGGTTGCTTAGAATGGTACTAACTATGATTCGGAGTCACCTAGTGCAG” was tested, and the binding signal was 8900 fluorescence intensity (a.u.). “CAGACCTGGAGGTTGTTGCCCTTGATGTGCGCCCAGATGACGGAGTCACCTAGTGCAG” was tested, and the binding signal was 8470 fluorescence intensity (a.u.). For “TTTTTCGTTTCCTTTCCGTGTTCTTTTTTTTTTCTTCCATCGGAGTCACCTAGTGCAG”, the binding signal was 10100 fluorescence intensity (a.u.). With “AAGAAATCTCTTTGAAAAACTTGCATGCTAACTTGAGACGCGGAGTCACCTAGTGCAG” the binding signal was 44900 fluorescence intensity (a.u.). For “TATTGTATTGGGTTGGGCCTTTGTGGTTGTCTAATGAAGTCGGAGTCACCTAGTGCAG”, the binding signal was 22300 fluorescence intensity (a.u.). In the case of “GTTCTGGTTGGGATCGATTTCTTCTTCCCCTTTGTTGCTTCGGAGTCACCTAGTGCAG”, the binding signal is reported as 9700 fluorescence intensity (a.u.). “GGTGACTGATAATTATTATTTTCTTTGTTTCACATTATACCGGAGTCACCTAGTGCAG” was tested, and the binding signal was 14200 fluorescence intensity (a.u.). For “TTCTTCACCGTTTTGTTTTCTCTGCGCCTCAAATTTCCTTCGGAGTCACCTAGTGCAG”, the binding signal was 12000 fluorescence intensity (a.u.). With “TTGTTGGGTGCTGAATTGCTGATGTGGTGGGGTGACATGACGGAGTCACCTAGTGCAG” the binding signal was 12500 fluorescence intensity (a.u.). For “TAGGGGTGGGCATTCGGTCTAACTGAAAATTTCGGTCTCGCGGAGTCACCTAGTGCAG”, the binding signal was 13500 fluorescence intensity (a.u.). In the case of “GTGGGTATGGTTGACTTGACGGACGTACTACTCCATACTACGGAGTCACCTAGTGCAG”, the binding signal is reported as 8190 fluorescence intensity (a.u.). For “AATGTATGACGCAGTTGACTTTGTGACAAACGTTTGACCTCGGAGTCACCTAGTGCAG”, the binding signal was 12300 fluorescence intensity (a.u.). For “GGAGGTGGGGATGGTGGGAGGTTTTGGTTTGGTAAAATAGCGGAGTCACCTAGTGCAG”, the binding signal was 19800 fluorescence intensity (a.u.). In the case of “CGCCGTTTAGTTTTTACTAACGTTTGACCATTTTTCTTATCGGAGTCACCTAGTGCAG”, the binding signal is reported as 11700 fluorescence intensity (a.u.). In the case of “ACCATATGCATCTGAATTTGTTCTGAGTATACTCCATTTCCGGAGTCACCTAGTGCAG”, the binding signal is reported as 10600 fluorescence intensity (a.u.). With “ATTTTCGTGTTATTTTTGGTTCTGGTTGATTGATCGATTTCGGAGTCACCTAGTGCAG” the binding signal was 12900 fluorescence intensity (a.u.). For “CTTAGTTCTCCGCGCTATTCACTTCTGCGCCGTCGCTTTTCGGAGTCACCTAGTGCAG”, the binding signal was 8640 fluorescence intensity (a.u.). With “GAGCGGGGCGGGGCTGCATTTGGCGTCGCGATGGACCTCACGGAGTCACCTAGTGCAG” the binding signal was 12600 fluorescence intensity (a.u.). “ACTGTCTCGTATTCTATTCCTCATTCCTTCTCTTTTTTTCCGGAGTCACCTAGTGCAG” was tested, and the binding signal was 19600 fluorescence intensity (a.u.). With “TAGATAACGTCATTGACTTTTTCTCACATATTTGACCATTCGGAGTCACCTAGTGCAG” the binding signal was 12400 fluorescence intensity (a.u.). For “GGCTCGTCGGAGTAGGGGCGCTCGGGGTATGGGGCTCGGCCGGAGTCACCTAGTGCAG”, the binding signal was 20400 fluorescence intensity (a.u.). In the case of “ACCTACTTTTCGTCCCTTAATTCTGTGGCTATGTTCAAATCGGAGTCACCTAGTGCAG”, the binding signal is reported as 12700 fluorescence intensity (a.u.). For “TCAGTTTTTGTTTGCAATGTTTGACCACTCGTCTTATTCACGGAGTCACCTAGTGCAG”, the binding signal was 18500 fluorescence intensity (a.u.). For “TCCTCATGCCTCTTTTTCCTCCTCCTTCCTTCTCTCATTCCGGAGTCACCTAGTGCAG”, the binding signal was 10200 fluorescence intensity (a.u.). For “AATTAGTTTCTTGCTTCTTCTTTTTTCTTTTCTTTTTCATCGGAGTCACCTAGTGCAG”, the binding signal was 8210 fluorescence intensity (a.u.). With “CCCGGCCCATCTCTCTGGCTCGCACTCCGCCTCCGCCACCCGGAGTCACCTAGTGCAG” the binding signal was 10500 fluorescence intensity (a.u.). With “AGCAGATGGAGTATATCTTTAGCTAATTAAGCTATAGCTACGGAGTCACCTAGTGCAG” the binding signal was 23000 fluorescence intensity (a.u.). In the case of “GTGAAGTGTGGTTTAAAAATGGTTGCCTGGTCACTTTATCCGGAGTCACCTAGTGCAG”, the binding signal is reported as 9020 fluorescence intensity (a.u.). In the case of “TATTTAACACCGTTGACTTTTTAGCACATGTTTGACCGTTCGGAGTCACCTAGTGCAG”, the binding signal is reported as 38200 fluorescence intensity (a.u.). For “AAAATGTTTGACACCGTTGACTTTTTAGCATATGTTTGACCGGAGTCACCTAGTGCAG”, the binding signal was 30800 fluorescence intensity (a.u.). “CGCTTCCTGTTGTGATTATGTAATCTTGTATTCTTGTTGACGGAGTCACCTAGTGCAG” was tested, and the binding signal was 11600 fluorescence intensity (a.u.). With “ATTGCAGCCTTCGCCTCCTTTCCTTCAGGTACACATATTGCGGAGTCACCTAGTGCAG” the binding signal was 9850 fluorescence intensity (a.u.). In the case of “ATAAGACGAACGGTCAAATATGTGCTAAAAAGTCAACGGTCGGAGTCACCTAGTGCAG”, the binding signal is reported as 16400 fluorescence intensity (a.u.).
